Here are results for 11 compounds from PubChem BioAssay (NCATS).

A number with no mark means an inactive call. Records with an inconclusive call do not appear. Activity calls are given as the source filed them. Unless noted, calls follow the shape of the dose curve; as a rule, active = well fitted curve in either direction with a large enough effect (not every such curve was filed as active); inconclusive = small, poorly fitted or top-dose-only effect, or another doubt; inactive = flat fitted curve, though single readings scatter.

Test [1] is described as follows: AP1 Signaling Pathway (AID 357). Also: % is scaled to controls: 0 for no effect and ±100 for the full control effect. As to conditions: ME-180 AP-1-bla reporter, EGF-induced, beta-lactamase ratio, 5 h; at 17.2 µM (top of the series) unless noted. The method in brief: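 ME-180 cells with beta-lactamase reporter under AP-1 response element, stimulated with EC50 EGF; compounds tested in titration series, 5 h at 37 °C. CCF4 substrate added 2.5 h at room temperature; 460/530 nm emission ratio gave %activity and AC50.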

Test [2] is described as follows: NFAT Signaling Pathway (AID 444).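 Also: carbachol stimulus at about its EC50 of 1 µM final; % is scaled to controls: 0 for no effect and ±100 for the full control effect.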 The settings on record: Jurkat NFAT-bla M1, carbachol, beta-lactamase ratio, 5 h; at 17.2 µM (top of the series) unless noted. An outline of the steps: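 Jurkat cells carrying an NFAT-driven β-lactamase reporter and co-transfected muscarinic M1 receptor were treated with compound plus carbachol (1 uM final, an EC50 level) for 5 h at 37 °C. CCF4 loading followed for 1 h at RT; 460/530 nm ratio gave %activity.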

A short description of test [3]: Stat Signaling Pathway (AID 446).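 Also: ME-180 cervical cancer cells given 40 pM IL-6 alongside compound; SIE-controlled beta-lactamase reporter measured as 460/530 nm FRET emission ratio; % is scaled to controls: 0 for no effect and ±100 for the full control effect.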 As to conditions: ME-180 SIE beta-lactamase reporter, IL-6 stimulated, 5 h; at 17.2 µM (top of the series) unless noted. The method in brief: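 ME-180 SIE-bla cells; overnight plating; cpd + IL-6 40 pM, 5 h, 37 C; LiveBLAzer 2.5 h RT; 460/530 nm emission ratio. Normalized to 300 pM IL-6 and 125 nM JAK inhibitor controls.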
The target in test [4] is Glucocorticoid receptor (Homo sapiens) (UniProt P04150). Put plainly: GR-GFP Redistribution (AID 450;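 active = compounds whose dose series gives a full or clear partial fitted curve of increased nuclear translocation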; also: potency is read from the fitted curve at half-maximal effect).
Chain of Glucocorticoid receptor (Homo sapiens) (P04150 whole entry, looked up): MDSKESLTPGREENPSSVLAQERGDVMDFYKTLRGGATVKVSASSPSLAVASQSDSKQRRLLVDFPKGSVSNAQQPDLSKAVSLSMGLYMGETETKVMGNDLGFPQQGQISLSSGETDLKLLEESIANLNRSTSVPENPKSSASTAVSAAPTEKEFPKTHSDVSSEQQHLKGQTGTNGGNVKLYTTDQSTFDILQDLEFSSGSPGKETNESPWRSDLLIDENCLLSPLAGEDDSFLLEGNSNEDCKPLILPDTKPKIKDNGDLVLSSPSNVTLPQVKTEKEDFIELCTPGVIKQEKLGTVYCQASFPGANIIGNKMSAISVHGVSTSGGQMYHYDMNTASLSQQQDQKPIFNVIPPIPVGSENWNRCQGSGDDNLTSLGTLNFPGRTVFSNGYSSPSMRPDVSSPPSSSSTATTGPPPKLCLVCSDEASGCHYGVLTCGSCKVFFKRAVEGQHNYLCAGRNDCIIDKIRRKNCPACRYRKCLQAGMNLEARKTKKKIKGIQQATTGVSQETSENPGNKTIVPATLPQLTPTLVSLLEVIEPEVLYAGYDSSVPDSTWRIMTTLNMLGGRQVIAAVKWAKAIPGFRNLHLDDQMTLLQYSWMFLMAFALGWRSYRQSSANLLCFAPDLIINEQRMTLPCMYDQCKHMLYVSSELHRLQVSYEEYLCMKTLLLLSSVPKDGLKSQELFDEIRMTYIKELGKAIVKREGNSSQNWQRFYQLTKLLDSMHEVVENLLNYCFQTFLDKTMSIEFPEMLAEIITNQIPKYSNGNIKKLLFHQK
A short description of test [5]: qHTS Assay for Identification of Small Molecule Agonists for Hypoxia Response Element Signaling Pathway (AID 914; active = well fitted activation curve with a large enough effect in the signal ratio, with a control signal flat, not every such curve was filed as active; the % refers to the signal ratio; also: potency is read from the fitted curve at half-maximal effect; as to activation: % of control where 0% means no effect). As to conditions: ME-180 HRE-bla reporter, beta-lactamase ratio, CoCl2, 17 h; activation: hits give high values. An outline of the steps: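 ME-180 cells carrying an HRE-driven beta-lactamase reporter were treated with compounds in a titration series plus an EC50 level of CoCl2 for 17 h at 37 degrees Celsius; CCF4 readout as the 460nm/530nm ratio gave AC50 values.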
For orientation: Quantitative high-throughput screening tests each substance at several concentrations.

The target of test [6] is Mitogen-activated protein kinase 10 (Mus musculus) (UniProt Q61831). Put plainly: JNK3 AlphaScreen Assay (AID 530).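 Also: kinase came from lysate of stimulated human HepG2 cells; signal reports phosphorylation of biotinylated GST-cJun 1-79 at Ser73 with 10 µM ATP; % is scaled to controls: 0 for no effect and ±100 for the full control effect.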 An outline of the steps: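 JNK3 came from HepG2 lysates pre-activated with IL-1beta and TNF-alpha and phosphorylated biotinylated GST-cJun (1-79) at 10 uM ATP, pH 7.6, room temperature. Compounds were titrated. AlphaScreen signal used anti-phospho-cJun (Ser73) antibody.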
(In general: In Alpha technology, singlet oxygen from a donor bead excites a nearby acceptor bead.)

The target of test [7] is ATP-dependent 6-phosphofructokinase (Trypanosoma brucei brucei) (UniProt O15648). Put plainly: qHTS Assay to Find Inhibitors of T. brucei phosphofructokinase: hit validation (AID 492961; active = well fitted curve in the direction sought with a large enough effect; an effect the other way counts as inactive or inconclusive). The method in brief: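 Reaction: 0.1 M triethanolamine pH 8.0, 5 mM MgCl2, F6P 0.5 mM, ATP 0.1 mM, PFK 1.25 nM, 45 min RT. Read-out: ADP-Glo luminescence. Analysis: concentration-response fits, classed by r2 and efficacy.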
Chain of ATP-dependent 6-phosphofructokinase (Trypanosoma brucei brucei) (O15648 whole entry, looked up): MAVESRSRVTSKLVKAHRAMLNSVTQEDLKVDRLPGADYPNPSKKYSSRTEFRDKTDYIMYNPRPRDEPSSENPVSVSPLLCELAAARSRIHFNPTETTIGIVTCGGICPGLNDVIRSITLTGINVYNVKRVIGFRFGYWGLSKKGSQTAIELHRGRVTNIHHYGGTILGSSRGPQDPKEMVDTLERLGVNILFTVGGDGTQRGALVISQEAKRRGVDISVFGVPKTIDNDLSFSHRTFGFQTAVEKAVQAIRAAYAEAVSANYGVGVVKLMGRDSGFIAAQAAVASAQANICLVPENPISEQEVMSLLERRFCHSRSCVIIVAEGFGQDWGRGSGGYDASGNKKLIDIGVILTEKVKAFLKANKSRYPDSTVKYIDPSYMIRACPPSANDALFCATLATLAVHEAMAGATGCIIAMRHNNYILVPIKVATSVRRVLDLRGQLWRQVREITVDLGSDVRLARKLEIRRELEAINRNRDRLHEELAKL

Test [8] concerns the target Ubiquitin carboxyl-terminal hydrolase 1 (Homo sapiens) (UniProt O94782). In words: Inhibitors of USP1/UAF1: Pilot qHTS (AID 504865; active = well fitted curve in the direction sought with a large enough effect; an effect the other way counts as inactive or inconclusive;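 also: rhodamine fluorescence freed from ubiquitin-rhodamine substrate followed over time; top concentration of the series differs between compounds; % is scaled to controls: 0 for no effect and ±100 for the full control effect; nearly all actives have a fitted effect of over 35% in size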). An outline of the steps:
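Enzyme-free wells gave the negative control, while test wells held 1nM USP1/UAF1 preincubated with compound for 15 min at room temperature. Ub-Rho at 150nM final started the reaction, and fluorescence at 480/540 nm was recorded kinetically.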

For test [9], the target named is Luciferin 4-monooxygenase (Photinus pyralis) (UniProt P08659). Put plainly: Biochemical firefly luciferase enzyme assay for NPC (AID 624030; active = well fitted curve in the direction sought with a large enough effect; an effect the other way counts as inactive or inconclusive;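 also: purified P. pyralis luciferase at 10 nM with luciferin and ATP substrate; 0% = DMSO and -100% = full luciferase inhibition by PTC124 control; nearly all actives have a fitted effect of over 70% in size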). An outline of the steps: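 Counter-screen for direct inhibition of the luciferase enzyme by approved-drug library compounds, run at 10 nM enzyme in 50 mM Tris acetate (final). Luminescence was read within 5 min of enzyme-buffer addition and normalized to PTC124 versus DMSO (0%).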
Chain of Luciferin 4-monooxygenase (Photinus pyralis) (P08659 whole entry, looked up): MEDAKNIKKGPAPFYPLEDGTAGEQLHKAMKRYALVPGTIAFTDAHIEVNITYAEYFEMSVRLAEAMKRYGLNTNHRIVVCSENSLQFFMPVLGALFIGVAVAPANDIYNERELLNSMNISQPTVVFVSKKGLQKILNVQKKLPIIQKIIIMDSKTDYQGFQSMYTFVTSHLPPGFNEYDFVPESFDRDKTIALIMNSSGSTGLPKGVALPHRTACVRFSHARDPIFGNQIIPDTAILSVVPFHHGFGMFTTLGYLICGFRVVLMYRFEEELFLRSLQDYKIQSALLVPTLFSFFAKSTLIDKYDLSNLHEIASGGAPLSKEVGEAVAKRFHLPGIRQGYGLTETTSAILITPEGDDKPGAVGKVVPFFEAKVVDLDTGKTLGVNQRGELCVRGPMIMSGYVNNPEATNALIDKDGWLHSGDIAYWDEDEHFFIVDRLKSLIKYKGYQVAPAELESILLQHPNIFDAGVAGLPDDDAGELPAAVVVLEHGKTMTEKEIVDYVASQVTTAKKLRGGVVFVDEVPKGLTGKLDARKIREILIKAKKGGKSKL

A short description of test [10]: S16 Schwann cell viability assay (CellTiter-Glo assay) (AID 624031; active = well fitted curve in the direction sought with a large enough effect; an effect the other way counts as inactive or inconclusive;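 also: plate controls were DMSO-treated cells for no effect and cell-free wells for full effect; nearly all actives have a fitted effect of over 70% in size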). The method in brief:
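Native S16 rat Schwann cells in DMEM/10% FBS without phenol red were incubated overnight, then exposed to compounds for 24 h at 37 °C/5% CO2. Viability was read as ATP luminescence (CellTiter-Glo), normalized to no-cell wells and DMSO (0%).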
(ATP-based viability assays read luminescence as a measure of living cells.)

The nature of test [11]: S16 Schwann cell PMP22 intronic element firefly luciferase assay (AID 624032; active = well fitted curve in the direction sought with a large enough effect; an effect the other way counts as inactive or inconclusive;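 also: plate controls were DMSO for no effect and PTC124 positive control mean for full effect; nearly all actives have a fitted effect of over 30% in size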). An outline of the steps:
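Rat S16 Schwann cells stably carrying a PMP22 intronic element-driven Fluc reporter were seeded overnight, then exposed to compounds for 24 h at 37 °C. Luminescence was normalized to PTC124 (positive control) and DMSO (0% activity).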

Test [12] can be described thus: S16 Schwann cell PMP22 intronic element beta-lactamase assay (AID 624044; calls by dose curve;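 also: 0% = DMSO and -100% = potassium clavulanate positive control; nearly all actives have a fitted effect of over 15% in size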). As to conditions: S16 rat Schwann cells, PMP22 element beta-lactamase FRET, 24 h; ratio activity, negative = inhibition: at 38.3 µM (top of the series). An outline of the steps: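 Rat S16 Schwann cells with beta-Lac driven by a PMP22 intronic element, compound-treated 24 h at 37 °C. LiveBLAzer FRET B/G read: 460 nm normalized to potassium clavulanate vs DMSO; 535 nm FRET as viability; concentration-effect curves classified.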

The test system of a further test is ATS189. In words: qHTS profiling for inhibitors of Plasmodium falciparum proliferation (AID 504749; active = well fitted curve in the direction sought with a large enough effect; an effect the other way counts as inactive or inconclusive; also: nearly all actives have a fitted effect of over 60% in size; also: potency is read from the fitted curve at half-maximal effect;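 as to activity, negative = inhibition: 0% = DMSO vehicle and full inhibition = artemisinin control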). The settings on record: P. falciparum in erythrocytes, SYBR Green DNA, 72 h; series mostly up to 28.7 µM. The method in brief: (§1)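 P. falciparum-infected erythrocytes (0.3% parasitemia, 2.5% hematocrit final) were exposed to compounds for 72 h at 37 C in 5% CO2, then lysed with SYBR Green buffer overnight at room temperature; parasite DNA fluorescence was normalized to artemisinin and DMSO controls.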

Another test relates to CP262. Described as above. The settings on record: P. falciparum in erythrocytes, SYBR Green DNA, 72 h; series mostly up to 28.7 µM. The method in brief:
as §1

The next test has as its system CP297. The test is described as above. As to conditions: P. falciparum in erythrocytes, SYBR Green DNA, 72 h; series mostly up to 28.7 µM. The method in brief:
as §1

The test system of a further test is CP335. The test is described as above. As to conditions: P. falciparum in erythrocytes, SYBR Green DNA, 72 h; series mostly up to 28.7 µM. An outline of the steps: as §1
Another test deals with Dd2. The test is described as above. The settings on record: P. falciparum in erythrocytes, SYBR Green DNA, 72 h; series mostly up to 28.7 µM. The method in brief: as §1
Another test relates to TAB109. The description is as above. As to conditions: P. falciparum in erythrocytes, SYBR Green DNA, 72 h; series mostly up to 28.7 µM. An outline of the steps:
as §1

The next test has as its system W2. The test is described as above. As to conditions: P. falciparum in erythrocytes, SYBR Green DNA, 72 h; series mostly up to 28.7 µM. An outline of the steps: as §1
The target of test [13] is Guanine nucleotide-binding protein G(i) subunit alpha-1 (Homo sapiens) (UniProt P63096). In words: qHTS Assay for Inhibitors of RGS12 GoLoco Motif Activity (Green Fluorophore) (AID 879; active = well fitted curve in the direction sought with a large enough effect; an effect the other way counts as inactive or inconclusive;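 also: 0% = labeled peptide with Gαi1 and full inhibition = labeled peptide alone without protein; negative values mean loss of peptide binding seen as reduced polarization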). An outline of the steps: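 Fluorescence polarization assay: 50 nM Gαi1 with 10 nM FITC-labeled RGS12 GoLoco peptide in 10 mM Tris pH 7.5, 150 mM NaCl, 0.1 mM GDP, 0.05% NP40, 10 min at room temperature with compound.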
Chain of Guanine nucleotide-binding protein G(i) subunit alpha-1 (Homo sapiens) (P63096 whole entry, looked up): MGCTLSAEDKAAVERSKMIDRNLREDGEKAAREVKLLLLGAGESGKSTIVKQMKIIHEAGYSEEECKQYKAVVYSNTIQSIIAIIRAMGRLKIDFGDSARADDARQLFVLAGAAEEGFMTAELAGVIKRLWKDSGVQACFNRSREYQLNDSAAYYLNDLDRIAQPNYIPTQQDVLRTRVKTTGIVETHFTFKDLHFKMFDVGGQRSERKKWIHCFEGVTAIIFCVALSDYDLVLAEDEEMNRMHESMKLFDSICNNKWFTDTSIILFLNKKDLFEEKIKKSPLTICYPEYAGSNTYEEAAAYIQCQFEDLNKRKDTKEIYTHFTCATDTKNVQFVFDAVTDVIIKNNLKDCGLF

Chain of Ubiquitin carboxyl-terminal hydrolase 1 (Homo sapiens) (O94782 whole entry, looked up): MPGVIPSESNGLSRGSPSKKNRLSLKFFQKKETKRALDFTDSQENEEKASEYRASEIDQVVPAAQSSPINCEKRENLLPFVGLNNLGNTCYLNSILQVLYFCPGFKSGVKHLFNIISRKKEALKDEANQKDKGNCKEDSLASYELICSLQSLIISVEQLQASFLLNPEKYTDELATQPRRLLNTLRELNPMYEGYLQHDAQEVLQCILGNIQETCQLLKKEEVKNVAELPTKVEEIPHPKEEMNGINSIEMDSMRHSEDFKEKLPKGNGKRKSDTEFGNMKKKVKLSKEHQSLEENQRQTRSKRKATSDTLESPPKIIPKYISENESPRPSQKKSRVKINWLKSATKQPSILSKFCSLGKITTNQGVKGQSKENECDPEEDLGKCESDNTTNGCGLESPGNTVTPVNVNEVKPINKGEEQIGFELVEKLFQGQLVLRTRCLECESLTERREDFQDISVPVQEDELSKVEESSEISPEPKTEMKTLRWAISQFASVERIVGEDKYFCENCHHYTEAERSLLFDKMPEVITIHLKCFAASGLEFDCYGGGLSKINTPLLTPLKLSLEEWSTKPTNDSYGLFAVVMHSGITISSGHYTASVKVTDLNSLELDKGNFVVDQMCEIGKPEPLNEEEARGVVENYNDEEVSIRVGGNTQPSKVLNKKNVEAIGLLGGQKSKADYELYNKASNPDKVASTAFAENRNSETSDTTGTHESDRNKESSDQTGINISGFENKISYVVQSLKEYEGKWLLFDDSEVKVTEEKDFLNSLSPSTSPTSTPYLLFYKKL

In the case of `CC(C)COC(=O)CCNc1n[nH]c(=O)[nH]c1=O`, the figures for the activity change, negative = inhibition in test [1] and in test [2] were 12.9% and 4.96%, respectively. Also, the activity, negative = inhibition in [3] was 1.49%. In addition, in test [4], the Potency was more than 20.6 µM. Also, in test [5], the activation was -10.2%.
For `CN1C(=O)c2ccc(N(C)C)cc2C1=O` the same measures were 1.85%, -12.3%, 1.02%, more than 20.6 µM and 14.5%.
For `CCCC(=O)N(Cc1cc2ccccc2[nH]c1=O)c1ccccc1OC`, the activity change, negative = inhibition was -6.44% in test [1] and 22.4% in test [2]. Further, the activity, negative = inhibition in test [3] was 5.08%. Besides, the Potency in [4] is more than 20.6 µM. In test [5], the activation is -13.3%.
Consider `CCC[C@H]1C[C@H](C(=O)N[C@@H]([C@H]2O[C@@H](SC)[C@@H](O)[C@@H](O)[C@@H]2O)[C@H](C)Cl)N(C)C1`, for which the Potency entry in test [6], in test [7], in test [8], in test [9], in test [10] and in test [11] was “inactive” throughout. Besides, the Potency result (in test [12]; in the test on ATS189) was “inactive” in each case. The Potency in the test on CP262 was 15.1 nM (active); in the test on CP297, 60.1 nM (active); in the test on CP335 it was 60.1 nM (active); with Dd2, 44.7 nM (active); with TAB109 it was 31.6 nM (active); with W2, 42.6 nM (active).
For the compound `CCN1CCC[C@@H]1CNC(=O)c1c(O)c(Cl)cc(Cl)c1OC`, the compound was called inactive in test [13].
On to `O=C(NC[C@@H]1CCCCN1)c1cc(OCC(F)(F)F)ccc1OCC(F)(F)F`, for which the Potency entry in test [8] is “inactive”.
As for `ClC(Br)=C(n1cnc2ccccc21)n1cnc2ccccc21`, the activity change, negative = inhibition in test [1] is -25.5%; in test [2] it was -11.4%. Also, in [4], the Potency was more than 20.6 µM.
For the compound `Cn1c(=O)cc(NCc2ccccc2)[nH]c1=O`, the activity change, negative = inhibition in test [1] was 15%; in test [2], -6.77%. Moreover, in [4], the Potency was more than 20.6 µM.
For the compound `Cc1ccc(CNC(=O)c2cc3c(=O)n4ccccc4nc3n(CC3CCCO3)c2=N)cc1` (configuration not stated), the activity change, negative = inhibition in test [1] is 20.6%; in test [2] it was 21.8%. For the same compound, the Potency in [4] was more than 20.6 µM; in test [5], 7.94 µM (active).
As to `COc1cc(-c2nn3c(COc4ccccc4)nnc3s2)cc(OC)c1OC`, the activity change, negative = inhibition in test [1] was 0.0695%; in [2], 11.1%. Also, in test [4], the Potency was more than 20.6 µM.
On the same counts, the results for `CCCCOC(=O)CSc1nc(N)c(C#N)c(-c2ccc(OC)cc2)c1C#N` are -13.6%, -0.768% and more than 20.6 µM.
